Experimental data published in PubChem BioAssay AID624296 (National Center for Advancing Translational Sciences (NCATS), 2012).
Screen size: about 350,000 compounds; about 9,900 (2.8%) were called active. Where a call stands in place of a potency, no number is given. Not shown: some 15% with an inconclusive outcome. The call rests on the fitted dose curve; in most records, active means well fitted activation curve with a large enough effect; inconclusive means small, poorly fitted or top-dose-only effect; inactive means no such curve, though single readings can be large or run the other way. Many of the other results were omitted from the sample, so actives are more common in it than they were.

experiment: A quantitative high throughput screen for small molecules that induce DNA re-replication in MCF 10a normal breast cells.; further: nearly all actives have a fitted effect of over 50% in size; conditions: MCF 10A DNA re-replication, Hoechst nuclear intensity, 48 h; series mostly up to 46.1 µM
Potency means the concentration at half of the fitted maximal effect.

| Compound | Potency |
| --- | --- |
| CCOC(=O)c1ccccc1NC(=O)CSc1nc2ccccc2c(=O)[nH]1 | 18.4 µM (active) |
| CCCCCCC(=O)Nc1nc(C)c(-c2csc(Nc3cc(Cl)ccc3OC)n2)s1 | inactive |
| Cc1ccc(CSc2nc(-c3ccccc3)c(C#N)c(=O)[nH]2)cc1 | inactive |
| CC(C)N(C(=O)CSc1nnc(NC2CC2)s1)c1ccccc1 | inactive |
| Cc1cc(C(=O)OCC(=O)NCc2ccco2)c(C)n1-c1ccccc1 | 6.31 µM (active) |
| Cn1c(SCC(=O)Nc2ccc(N3CCOCC3)cc2)nnc1C(F)(F)F | inactive |
| O=C(Nc1ccc(F)cc1)C1CCN(C(=O)c2ccc([N+](=O)[O-])cc2)CC1 | inactive |
| Cc1ccc(Br)c(NS(=O)(=O)c2cccc(C(=O)N3CCNC(=O)C3)c2)c1 | inactive |
| Oc1cccc(CCc2ccccn2)c1 | inactive |
| O=S(=O)(O)c1cc2onnc2c2ccccc12 | inactive |
| CC12CCCCC1=CC(=O)CC2 (centres undefined) | inactive |
| C=CC[C@@H](CC(=O)N[C@@H](CO)Cc1ccccc1)C(=O)N[C@H](COC(=O)[C@H](CC=C)CC(=O)OC(C)(C)C)Cc1ccccc1 | inactive |
| CCN(CC(=O)Nc1c(F)cccc1F)C(=O)c1ccc(-c2ccc(C(C)=O)cc2)o1 | inactive |
| CCOc1cccc(=O)c2c(C)n(CC3CCCO3)c(C)c12 (centres undefined) | inactive |
| CCS(=O)(=O)Nc1cccc(-c2cc(-c3ccccc3)c3cc(C)ccc3n2)c1 | 14.6 µM (active) |
| CC(C)(C)OC(=O)C[C@@H]1C/C=C\C[C@@H](CC(=O)N[C@H](CO)Cc2ccccc2)C(=O)NCCOC1=O | inactive |
| O=C(CN1C(=O)NC2(CCCCCCC2)C1=O)NCc1ccc(F)cc1 | inactive |
| Cc1ccc(OCC(=O)N2CCN(S(=O)(=O)c3ccc(Cl)s3)CC2)cc1C | inactive |
| Cc1cccn2c(=O)c3cc(C#N)c(=O)n(CCCN4CCOCC4)c3nc12 | 18.4 µM (active) |
| Cc1ccc(NC(=O)CCCNC(=O)c2ccc(Cl)cc2)cc1S(=O)(=O)N1CCCCC1 | inactive |
| C/C(=N\NC(=O)c1ccccc1F)c1ccccn1 | 23.1 µM (active) |
| Cc1ccc(Cn2c(C)c3cnn(CC(=O)NCCN4CCOCC4)c(=O)c3c2C)cc1 | inactive |

| Compound | Potency |
| --- | --- |
| CCC1(C)Cc2c(sc3[nH]c(=S)n(Cc4ccccc4)c(=O)c23)CO1 (centres undefined) | 13 µM (active) |
| O=C(c1[nH]ncc1-c1ccc(Cl)cc1)C1CO1 (centres undefined) | 3.66 µM (active) |
| CCOC(=O)/C=c1\s/c(=C\c2ccccc2OC)c(=O)n1CC(=O)N1CCOCC1 | inactive |
| CC(=O)Nc1ccc(NC(=O)COC(=O)c2ccccc2C(=O)c2ccccc2)cc1 | inactive |
| CC(=O)c1ccc(N2CCN(C(=O)c3ccc(Cl)c(S(=O)(=O)NC4CC4)c3)CC2)c(F)c1 | inactive |
| COc1ccc(-c2csc(N3CCN(Cc4ccc5c(c4)OCO5)CC3)n2)cc1 | inactive |
| O=C(Nc1ccc(N2CCOCC2)cc1)c1cccc(S(=O)(=O)N2CCOCC2)c1 | inactive |
| COc1ccc(NC(=O)CSc2nnc(C3CC3)n2C)cc1S(=O)(=O)N1CCCCC1 | inactive |
| COc1ccc(OC)c(NC(=O)c2sc3nc(C)cc(C)c3c2N)c1 | 11.6 µM (active) |
| OCc1nc(CO)n(Cc2ccccc2)n1 | inactive |
| Cn1nc(C(=O)OCC(=O)N(Cc2ccccc2)C(C)(C)C)c2ccccc2c1=O | inactive |
| CC(C)(C)OC(=O)C[C@@H]1C/C=C\C[C@H](CC(=O)N[C@@H](CO)Cc2ccccc2)C(=O)N[C@H](Cc2ccccc2)COC1=O | inactive |
| CCOC(=O)N1CCN(CC(=O)c2c(C)[nH]c3ccccc23)CC1 | inactive |
| CC(C)OC(=O)CN1C(=O)c2ccccc2C1=O | inactive |
| CCCOc1ccc(C(=O)CCC(=O)OC(C)C(=O)Nc2ccc(NC(C)=O)cc2)cc1 (centres undefined) | inactive |
| NC(=O)C1CCN(C(=O)c2ccc(F)c(S(=O)(=O)N3CCOCC3)c2)CC1 | inactive |
| CCC(C(=O)NC1CCCCC1)N(C(=O)c1snc(C(N)=O)c1N)c1ccc(OC)cc1OC (centres undefined) | inactive |
| Cc1ccc(O)c(NC(=O)COc2cc(C)ccc2C)c1 | inactive |
| O=C(OCC(=O)N1CCCCCC1)c1ccc(Cl)nc1 | inactive |
| C=CC[C@H](CC(=O)OC(C)(C)C)C(=O)OC[C@H]1CCCN1C(=O)[C@H](CC=C)CC(=O)N(CCO)Cc1ccccc1 | inactive |
| OCc1ccc(OCCCOc2cccc3cccnc23)cc1 | inactive |
| CC(=NNC(=O)c1ccncc1)c1ccc(Cl)c(Cl)c1 | inactive |

| Compound | Potency |
| --- | --- |
| C[C@@H]1CN([C@@H](C)CO)C(=O)c2cccc(NS(=O)(=O)c3ccc(F)cc3)c2O[C@H]1CN(C)C(=O)NC1CCCCC1 | inactive |
| O=C1OCC2=C1C(c1ccc(Cl)cc1)c1cc3c(cc1O2)OCO3 (centres undefined) | inactive |
| Cc1cc(N2CCCC2)ccc1NC(=O)COc1ccc(Cl)cc1 | inactive |
| O=C(/C=C/c1cccc(C(F)(F)F)c1)N1CCN(c2ccccn2)CC1 | 9.2 µM (active) |
| O=C(NCC1CCCCC1)NCC1CCCCC1 | inactive |
| CC(C)(C)OC(=O)N(Cc1ccccc1)Cc1ccc(OCc2cccc(NC(=O)c3ccccc3)c2)cc1 | inactive |
| CCC1(C)NC(=O)N(CC(=O)N2CCN(c3cccc(Cl)c3)CC2)C1=O (centres undefined) | inactive |
| COc1cc(NS(=O)(=O)c2ccc(NC(=S)NC(=O)c3ccccc3)cc2)nc(OC)n1 | inactive |
| CC(C)c1nnc(NC(=O)C2CCCN2S(=O)(=O)c2ccc(Cl)cc2)s1 (centres undefined) | inactive |
| O=C1CCCc2c1nc(-c1cccc(Cl)c1)n2O | 1.46 µM (active) |
| CC(C)c1nccn1S(=O)(=O)c1cc([N+](=O)[O-])ccc1Cl | inactive |
| COc1ccc(C(=O)Nc2ccccc2C(=O)NCc2ccco2)cc1 | inactive |
| O=C(N=C1SC2CS(=O)(=O)CC2N1c1ccccc1)c1ccccc1 (centres undefined) | inactive |
| O=C(/C=C/c1ccccc1[N+](=O)[O-])NCC1CCCO1 (centres undefined) | inactive |
| CC(=O)c1cccc(-c2ccc(CN3C(CC(C)C)C(=O)N(Cc4cn(CC5CCCCC5)nn4)CCS3(=O)=O)cc2)c1 (centres undefined) | inactive |
| COc1ccc(-c2nnc(-c3ccc4ccccc4c3)o2)cc1 | inactive |
| CC(NCC(=O)Nc1ccccc1C(=O)NC1CC1)c1ccccc1Cl (centres undefined) | inactive |
| O=S(=O)(NCCc1ccccn1)c1cc(Cl)cc(Cl)c1O | inactive |
| CC(=O)N(C1=C(Cl)C(=O)c2ccccc2C1=O)c1ccc(C(=O)O)cc1 | 5.8 µM (active) |
| O=C(Nc1cccc(S(=O)(=O)N2CCCCC2)c1)c1ccc2c(c1)OCO2 | inactive |
